Assay outcomes as filed in PubChem BioAssay.
HP1b binding inh: HP1-beta chromodomain-methylated histone interaction inhibition | AlphaScreen HP1-beta / biotin-H3K9me3 peptide binding | Potency, µM (series often up to 114 µM), for the others: at the highest dose activity change, negative = inhibition, usual class: inhibitors | 0.56% of 390,000 active; further: potency means the concentration at half of the fitted maximal effect; nearly all actives have a fitted effect of over 70% in size
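AlphaScreen: HP1-beta (50 nM) preformed 30 min with biotin-H3(1-18)K9me3 peptide (50 nM) in PBS pH 7.4, 0.01% Tween-20. Compound added for 30 min at RT, then streptavidin donor/nickel chelate acceptor beads (10 ug/mL) for 30 min.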
PI5P4Ka inh: blocks human PI5P4K alpha kinase activity; P48426; PI5P4Kalpha enzyme, ADP-Glo luminescence, 60 min; hits give low values; max response, %; 1.2% of 330,000 active; AID 652105; active means max response of -50% or lower; inconclusive means between -30% and -50%; inactive means -30% or higher; further: value at the top dose of about 77 µM; on the % scale 0 is the no-effect control and ±100 the full control effect
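Reactions run in 0.038 M HEPES pH 7.4, 0.28 mM EGTA, 0.1% CHAPS and 5% DMSO, with PI5P4Kalpha, substrate, compound and 5 microM ATP final, one hour at room temperature. Readout is ADP-Glo luminescence.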
BAZ2B inh: blocks human BAZ2B; Q9UIF8; AID 504333; 4.4% of 360,000 active; AlphaScreen BAZ2B-H3K14Ac peptide displacement; Potency, µM (doses to about 114 µM), without a hit: at the top dose activity change, negative = inhibition, actives largely listed as inhibitors; further: potency means the concentration at half of the fitted maximal effect; on the % scale 0 is the no-effect control and ±100 the full control effect; nearly all actives have a fitted effect of over 60% in size
Target sequence (Q9UIF8 whole entry, looked up): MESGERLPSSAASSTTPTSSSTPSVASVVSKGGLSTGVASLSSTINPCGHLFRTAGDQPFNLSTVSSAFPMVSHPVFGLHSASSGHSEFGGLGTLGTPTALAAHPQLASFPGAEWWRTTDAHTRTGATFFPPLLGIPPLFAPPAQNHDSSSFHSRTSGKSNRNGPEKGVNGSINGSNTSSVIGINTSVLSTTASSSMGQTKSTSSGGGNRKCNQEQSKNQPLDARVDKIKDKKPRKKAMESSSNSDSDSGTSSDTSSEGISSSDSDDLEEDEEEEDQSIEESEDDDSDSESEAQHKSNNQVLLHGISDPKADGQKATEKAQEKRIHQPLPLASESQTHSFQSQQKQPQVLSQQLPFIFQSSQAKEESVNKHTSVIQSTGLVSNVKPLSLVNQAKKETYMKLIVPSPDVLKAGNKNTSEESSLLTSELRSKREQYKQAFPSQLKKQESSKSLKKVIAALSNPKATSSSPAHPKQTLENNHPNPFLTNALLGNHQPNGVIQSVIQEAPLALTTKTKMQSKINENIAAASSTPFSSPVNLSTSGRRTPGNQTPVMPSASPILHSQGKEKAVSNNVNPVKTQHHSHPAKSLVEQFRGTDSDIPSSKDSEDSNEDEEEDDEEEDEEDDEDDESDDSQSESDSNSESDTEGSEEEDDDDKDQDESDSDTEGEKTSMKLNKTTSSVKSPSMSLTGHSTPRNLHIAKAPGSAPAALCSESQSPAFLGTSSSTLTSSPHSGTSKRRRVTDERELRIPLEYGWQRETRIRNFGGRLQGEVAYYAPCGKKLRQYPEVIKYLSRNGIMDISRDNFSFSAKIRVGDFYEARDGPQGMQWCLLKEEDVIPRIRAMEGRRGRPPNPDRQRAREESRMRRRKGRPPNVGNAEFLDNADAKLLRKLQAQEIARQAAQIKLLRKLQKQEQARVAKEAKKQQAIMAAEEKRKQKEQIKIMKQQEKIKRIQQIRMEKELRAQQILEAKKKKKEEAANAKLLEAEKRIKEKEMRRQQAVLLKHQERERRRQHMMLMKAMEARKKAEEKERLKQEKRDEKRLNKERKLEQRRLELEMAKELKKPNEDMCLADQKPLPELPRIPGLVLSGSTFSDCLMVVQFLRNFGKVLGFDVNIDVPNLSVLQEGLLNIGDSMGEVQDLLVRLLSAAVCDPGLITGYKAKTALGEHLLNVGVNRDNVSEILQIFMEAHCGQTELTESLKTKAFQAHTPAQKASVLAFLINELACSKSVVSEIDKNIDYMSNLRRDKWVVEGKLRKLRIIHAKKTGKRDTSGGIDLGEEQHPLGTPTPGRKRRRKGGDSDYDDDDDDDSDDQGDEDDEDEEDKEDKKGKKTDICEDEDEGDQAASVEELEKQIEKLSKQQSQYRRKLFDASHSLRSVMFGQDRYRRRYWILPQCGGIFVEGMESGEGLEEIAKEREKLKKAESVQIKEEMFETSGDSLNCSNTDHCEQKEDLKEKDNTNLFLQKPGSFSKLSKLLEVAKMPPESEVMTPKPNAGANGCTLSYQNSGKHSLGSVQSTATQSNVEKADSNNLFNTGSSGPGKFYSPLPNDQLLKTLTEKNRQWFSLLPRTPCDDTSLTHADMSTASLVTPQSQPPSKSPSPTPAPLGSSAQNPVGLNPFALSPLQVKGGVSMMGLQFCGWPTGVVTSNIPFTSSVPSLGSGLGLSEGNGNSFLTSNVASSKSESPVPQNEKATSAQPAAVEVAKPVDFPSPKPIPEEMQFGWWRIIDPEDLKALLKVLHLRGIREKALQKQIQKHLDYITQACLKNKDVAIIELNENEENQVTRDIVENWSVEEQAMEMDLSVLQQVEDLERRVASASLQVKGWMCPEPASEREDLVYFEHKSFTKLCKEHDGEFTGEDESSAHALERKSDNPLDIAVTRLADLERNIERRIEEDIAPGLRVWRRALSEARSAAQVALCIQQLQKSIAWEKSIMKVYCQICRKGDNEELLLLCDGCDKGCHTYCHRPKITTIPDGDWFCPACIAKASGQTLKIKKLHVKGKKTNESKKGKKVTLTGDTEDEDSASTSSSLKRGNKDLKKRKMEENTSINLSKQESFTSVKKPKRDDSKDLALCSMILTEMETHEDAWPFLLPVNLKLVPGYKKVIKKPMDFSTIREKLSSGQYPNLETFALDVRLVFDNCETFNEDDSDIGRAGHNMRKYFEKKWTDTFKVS
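BAZ2B (50 nM) with biotin-H3(5-23)K14Ac peptide (50 nM) in PBS pH 7.4, 0.01% Tween-20, preformed 30 min, then compound 30 min at room temperature; top concentration 110uM. AlphaScreen streptavidin donor/nickel chelate acceptor beads (10 ug/mL final), 20 min dark, signal read.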
L3MBTL1 block: inhibitors of human L3MBTL1; Potency, µM (doses to about 57.1 µM), for the others: at the highest dose activity, negative = inhibition, hits mostly inhibitors; 0.66% of 230,000 active; Q9Y468; AlphaScreen L3MBTL1–H3K9me1 peptide binding; further: potency means the concentration at half of the fitted maximal effect; on the % scale 0 is the no-effect control and ±100 the full control effect; nearly all actives have a fitted effect of over 60% in size
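L3MBTL1 (50 nM) pre-complexed 30 min with biotinylated H3(1-15)K9me1 peptide (75 nM), then compounds added for 30 min at room temperature; AlphaScreen streptavidin donor/nickel chelate acceptor beads (10 ug/mL final) read after 30 min dark incubation.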
JMJD2E inh: JMJD2E (human) inhibition | JMJD2E catalytic domain, FDH-coupled NADH fluorescence (FDH is formaldehyde dehydrogenase) | Potency, µM (titrated, usually from 57.1 µM), for inactives: at the highest dose activity change, negative = inhibition, usual class: inhibitors | 1.6% of 230,000 active; active means well fitted inhibition curve with a large enough effect, not every such curve was filed as active; inconclusive means small, poorly fitted or top-dose-only effect, or another doubt; inactive means no such curve, though single readings can be large or run the other way;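 further: potency means the concentration at half of the fitted maximal effect; 0% = wells with enzyme and -100% = buffer wells without enzyme; nearly all actives have a fitted effect of over 50% in size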
JMJD2A Tudor: blocks the human JMJD2A Tudor domain; O75164; Potency, µM (top dose mostly 114 µM), inactives show at the top dose activity change, negative = inhibition, hits mostly inhibitors; AlphaScreen JMJD2A-Tudor / H3K4me3 peptide binding; 4.4% of 390,000 active; further: potency means the concentration at half of the fitted maximal effect; on the % scale 0 is the no-effect control and ±100 the full control effect; nearly all actives have a fitted effect of over 50% in size
* hit, by the source's call; ? = inconclusive; · = no result shown; ! = not active in a repeat; [ ] = dose if it differs, or a comment. Hits are enriched below; roughly 5.7% of the tested compounds scored in any of these assays. Unless noted, the call rests on the fitted dose curve; in most records, active means well fitted inhibition curve with a large enough effect; inconclusive means small, poorly fitted or top-dose-only effect; inactive means no such curve, though single readings can be large or run the other way.

SMILES	HP1b binding inh	PI5P4Ka inh	BAZ2B inh	L3MBTL1 block	JMJD2E inh	JMJD2A Tudor
Cc1nc2sc(C(=O)O)c(N)c2c2c1COC(C)(C)C2	11.1%	-15.0	7.3%	-1.1%	-9.4%	14.1µM*
CCC(=O)Nc1nnc2n1CCS2	-6.3%[57 µM]	·	-12.9%	·	·	20µM*
Cc1cc(/C=N/n2cnnc2)c(C)n1-c1ccc(OCc2ccccc2F)cc1	?	·	?	-16.4%	-8.6%	56.2µM*
Cc1ccc(S(=O)(=O)Cn2nnnc2C(C(C)C)N2CCSCC2)cc1 (stereo unspecified)	24.8%	·	1.7%	-1.2%	-5.3%	-12.2%
CC(C(Sc1ccccc1N)c1ccccc1)[N+](=O)[O-] (stereo unspecified)	?	-29.8	-36.1%	·	11.2µM*	20µM*
O=C(O)C(=O)/C(=C\c1cccc(Cl)c1)c1ccc2ccccc2n1	29.0%	-6.8	79.4µM*	9.7%	?	?
CCc1ccccc1Nc1nc(N)nc(CSCC(=O)c2cc(C)n(C)c2C)n1	-13.9%	-0.7	56.2µM*	·	-7.2%	?
CCOc1ccccc1NC(=O)c1nn(C)c2c1CSc1ccccc1-2	8.8%	·	-27.8%	·	·	?
O=S(=O)(c1ccc2c(c1)OCCO2)N1CCN(c2nc(-c3cccs3)nc3ccccc23)CC1	32.9%	·	·	·	·	-17.0%
Cc1ccc(S(=O)(=O)N2CCN(c3nc(C#N)nc4ccccc34)CC2)cc1	·	·	·	·	·	-10.9%
O=C(Nc1nc(-c2ccccn2)cs1)c1ccc(F)c(S(=O)(=O)N2CCOCC2)c1	?	?	28.2µM*	?	·	50.1µM*
O=C(COC(=O)c1ccc(OC(F)(F)F)cc1)Nc1ncccn1	-13.0%	0.2	·	-8.3%	·	56.2µM*
Cc1ccc(NC(=O)Nc2nnc(SCC(=O)N3CCC(C)CC3)s2)cc1	39.7%	·	-20.8%	·	·	-10.1%
O=C(CCNNC(=O)c1ccncc1)NCc1ccccc1	42.3%	1.2	4.8%	2.4%	8.91µM*!	2.9%
CCOC(=O)Cc1csc(NC(=O)c2ccc(Br)cc2)n1	25.7%	-3.4	?	-6.8%	·	1.7%
C/C(=N\Nc1ncc(Cl)cc1Cl)c1ccccn1	12.4%	-4.5	22.4µM*	-23.3%	0.8%	?
Cc1ccc([N+](=O)[O-])c(C)[n+]1C	?	1.9	?	?	17.8µM*	14.1µM*
O=C(NCCCN1CCCCC1)c1sc2ncccc2c1-n1cccc1	3.8%[57 µM]	·	-13.0%	·	·	-23.3%
CSC1=NC(=O)/C(=C\c2cccc3ccccc23)S1	-17.2%	-22.3	39.8µM*	-12.9%	-3.5%	?
S=C(NCc1ccccn1)Nc1ccccc1	34.2%	5.6	79.4µM*	-8.8%	7.2%	-2.1%
O=c1[nH][nH]c(=O)c2c(NS(=O)(=O)c3ccccc3)cccc12	-18.3%	-2.3	-2.2%	4.2%	?	44.7µM*
O=c1cc(/N=C/c2coc3cc(Br)ccc3c2=O)[nH]c(=S)[nH]1	9.0%	-83.1*	?	0.9%	2.3%	-25.4%
COc1ccccc1NC(=O)COC(=O)c1cc2c(s1)CCC2	?	?	56.2µM*	?	·	50.1µM*
CCn1c(=O)cc(SCC(=O)NCc2ccc(OC)cc2OC)c2ccccc21	16.9%	·	-15.3%	·	·	-13.5%
CCCc1cc(=O)n2nc(N3CCC(C(=O)NCc4ccco4)CC3)sc2n1	-3.6%	5.9	-1.3%	·	·	25.1µM*
SMILES	HP1b binding inh	PI5P4Ka inh	BAZ2B inh	L3MBTL1 block	JMJD2E inh	JMJD2A Tudor
CC1(C(=O)NS(=O)(=O)c2ccc(C#N)cc2)CCN1C(=O)Cc1ccc(Cl)cc1Cl (stereo unspecified)	·	4.5	·	·	·	·
COc1ccc(Nc2nc(NCc3ccco3)nc(N/N=C/c3ccccc3F)n2)cc1	?	-18.4	?	-11.0%	-27.9%	50.1µM*
O=C(CSc1nc2ccccc2n1Cc1ccccc1Cl)NCc1ccccc1	25.9%	·	-12.2%	·	·	-3.3%
Cc1cc(C)cc(-n2cc(C(=O)O)c(=O)cc2C)c1	7.6%	0.2	79.4µM*	-4.8%	-9.3%	-5.6%
COc1ccc(CNC(=O)Cc2ccc(NC(=O)N3CCSc4ncccc43)cc2)cc1	39.0%	·	-13.2%	·	·	5.5%
COC(=O)c1cc(Cc2ccc(N)c(C(=O)OC)c2)ccc1N	34.6%	2.1	-1.3%	3.8%	?	-18.5%
